{"source": "PubChem BioAssay AID743025", "about": "(Vanderbilt Specialized Chemistry Center, 2013)", "note": "Values without a mark were called inactive. Calls of active or inactive are those of the source.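 The calls were made as follows: active = IC50 below 10 µM at human M5 in a calcium flux test, acting as a negative modulator; inactive = the rest.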"}
{"molecular_target": "Muscarinic acetylcholine receptor M5 (Homo sapiens) (UniProt P08912)", "sequence (P08912 whole entry, looked up)": "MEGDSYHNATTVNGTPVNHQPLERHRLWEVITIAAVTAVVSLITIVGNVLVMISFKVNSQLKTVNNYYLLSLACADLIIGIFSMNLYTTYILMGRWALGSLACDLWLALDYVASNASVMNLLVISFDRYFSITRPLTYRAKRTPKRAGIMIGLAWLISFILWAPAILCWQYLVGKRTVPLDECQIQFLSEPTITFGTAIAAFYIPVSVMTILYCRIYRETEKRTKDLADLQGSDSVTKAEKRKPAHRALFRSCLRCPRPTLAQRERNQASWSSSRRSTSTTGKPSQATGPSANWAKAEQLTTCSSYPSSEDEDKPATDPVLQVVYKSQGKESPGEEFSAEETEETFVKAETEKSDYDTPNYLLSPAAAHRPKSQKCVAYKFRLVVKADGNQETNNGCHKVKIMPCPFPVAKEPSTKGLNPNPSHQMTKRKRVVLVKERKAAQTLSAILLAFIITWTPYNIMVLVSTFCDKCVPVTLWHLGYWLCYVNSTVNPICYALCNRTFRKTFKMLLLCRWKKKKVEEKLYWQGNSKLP", "assay": "inhibition of ACh-evoked M5 calcium signal – cell-based, single concentration, human M5 (AID 743025)", "conditions": "CHO-K1 hM5, ACh EC80 calcium flux, Fluo-4; at 10 µM; hits give low values"}
{"smiles": "COc1ccc(C23c4ccccc4C(=O)N2CCN3C(=O)c2cccc(F)c2)cc1", "note": "(configuration not stated)", "activity remaining": "57.4% (active)"}
{"smiles": "O=C(c1cc(F)cc(F)c1)N1CCN2C(=O)c3ccccc3C12c1ccc(F)cc1", "note": "(configuration not stated)", "activity remaining": "69.3%"}
{"smiles": "O=C(c1cccnc1)N1CCN2C(=O)c3ccccc3C12c1ccccc1", "note": "(configuration not stated)", "activity remaining": "74.8%"}
{"smiles": "O=C(c1ccc(-c2ccccc2)cc1)N1CCN2C(=O)c3ccccc3C12c1ccccc1", "note": "(configuration not stated)", "activity remaining": "62.7%"}
{"smiles": "O=C(c1ccc(F)c(F)c1)N1CCCN2C(=O)c3ccccc3C12c1ccc(Cl)cc1", "note": "(configuration not stated)", "activity remaining": "80.4%"}
{"smiles": "O=C(c1ccc(C(F)(F)F)cc1)N1CCCN2C(=O)c3ccccc3C12c1ccc(Cl)cc1", "note": "(configuration not stated)", "activity remaining": "75.7%"}
{"smiles": "O=C(c1ccc(Oc2ccccc2)cc1)N1CCN2C(=O)c3ccccc3C12c1ccccc1", "note": "(configuration not stated)", "activity remaining": "75.1%"}
{"smiles": "CN(C(=O)c1ccccc1)C(c1ccccc1)c1ccccc1", "activity remaining": "84.3%"}
{"smiles": "O=C1c2ccccc2C2(c3ccccc3)N(Cc3ccc(F)cc3)CCN12", "note": "(configuration not stated)", "activity remaining": "80.8%"}
{"smiles": "COc1ccc(C(=O)N2CCN3C(=O)c4ccccc4C23c2ccc(Cl)cc2)cc1F", "note": "(configuration not stated)", "activity remaining": "74%"}
{"smiles": "O=C(c1cc(F)cc(F)c1)N1CCN2C(=O)c3ccccc3C12c1ccc(Cl)cc1", "note": "(configuration not stated)", "activity remaining": "3.53% (active)"}
{"smiles": "O=C(c1ccc(C(F)(F)F)cc1)N1CCN2C(=O)c3ccccc3C12c1ccc(Cl)cc1", "note": "(configuration not stated)", "activity remaining": "2.04% (active)"}
{"smiles": "O=C(c1ccc(F)cc1)N1CCCN2C(=O)c3ccccc3C12c1ccc(Cl)cc1", "note": "(configuration not stated)", "activity remaining": "76%"}
{"smiles": "COc1ccc(C23c4ccccc4C(=O)N2CCN3C(=O)c2ccccn2)cc1", "note": "(configuration not stated)", "activity remaining": "66.1%"}
{"smiles": "COc1ccc(C23c4ccccc4C(=O)N2CCN3C(=O)c2ccccc2C)cc1", "note": "(configuration not stated)", "activity remaining": "49.9% (active)"}
{"smiles": "Cc1ccc(C(=O)N2CCN3C(=O)c4ccccc4C23c2ccc(C)cc2)cc1", "note": "(configuration not stated)", "activity remaining": "49.1% (active)"}
{"smiles": "C=CCN1C[C@H](C)N2C(=O)c3ccccc3[C@@]12c1ccc(Cl)cc1", "activity remaining": "64.3%"}
{"smiles": "CCCCCC(=O)N1CCN2C(=O)c3ccccc3C12c1ccccc1", "note": "(configuration not stated)", "activity remaining": "75.3%"}
{"smiles": "O=C1c2ccccc2C2(c3ccccc3)N1CCN2C(=O)C(Cl)(Cl)Cl", "note": "(configuration not stated)", "activity remaining": "55.1% (active)"}
{"smiles": "CC(C)(C)NC(=O)N1CCCN2C(=O)c3ccccc3C12c1ccccc1", "note": "(configuration not stated)", "activity remaining": "83.3%"}
{"smiles": "O=C(c1ccccc1)N1CCN2C(=O)c3ccccc3C12c1ccccc1", "note": "(configuration not stated)", "activity remaining": "74.8%"}
{"smiles": "O=C(Nc1cccc(C(F)(F)F)c1)N1CCN2C(=O)c3ccccc3C12c1ccccc1", "note": "(configuration not stated)", "activity remaining": "76.4%"}
{"smiles": "O=C(c1ccc(F)c(F)c1)N1CCc2ccccc2C1c1ccc(Cl)cc1", "note": "(configuration not stated)", "activity remaining": "67.4%"}
{"smiles": "O=C(c1cc(F)cc(F)c1)N1CCN2C(=O)c3ncccc3C12c1ccccc1", "note": "(configuration not stated)", "activity remaining": "75.2%"}
{"smiles": "Cc1ccc(S(=O)(=O)N2CCN3C(=O)c4ccccc4C32c2ccccc2)cc1", "note": "(configuration not stated)", "activity remaining": "73.4%"}
{"smiles": "O=C1c2ccccc2C2(c3ccc(F)cc3)NCCN12", "note": "(configuration not stated)", "activity remaining": "77.6%"}
{"smiles": "O=C1c2ccccc2C(c2ccccc2)N1c1ccccc1", "note": "(configuration not stated)", "activity remaining": "82.3%"}
{"smiles": "O=C1c2ccccc2C2(c3ccccc3)N1CCN2C(=O)C1CCCC1", "note": "(configuration not stated)", "activity remaining": "97.8%"}
{"smiles": "N#CC1(c2ccccc2)CCCN1C(=O)c1ccccc1", "note": "(configuration not stated)", "activity remaining": "84.8%"}
{"smiles": "Cc1ccc(C23c4ccccc4C(=O)N2CCN3C(=O)c2ccc(F)c(F)c2)cc1", "note": "(configuration not stated)", "activity remaining": "0.51% (active)"}
{"smiles": "O=C(c1cc(F)ccc1F)N1CCN2C(=O)c3ccccc3C12c1ccccc1", "note": "(configuration not stated)", "activity remaining": "76%"}
{"smiles": "Cc1cccc(C(=O)N2CCCN3C(=O)c4ccccc4C23c2ccc(Cl)cc2)c1", "note": "(configuration not stated)", "activity remaining": "72.9%"}
{"smiles": "CSc1cccc(NC(=S)N2CCN3C(=O)c4ccccc4C32c2ccccc2)c1", "note": "(configuration not stated)", "activity remaining": "77.7%"}
{"smiles": "O=C(c1ccc(F)cc1)N1CCN2C(=O)c3ncccc3C12c1ccccc1", "note": "(configuration not stated)", "activity remaining": "65.2%"}
{"smiles": "Cc1cccc(C(=O)N2CCN3C(=O)c4ccccc4C23c2ccccc2)c1", "note": "(configuration not stated)", "activity remaining": "52.7% (active)"}
{"smiles": "O=C(c1ccc(OC(F)F)cc1)N1CCN2C(=O)c3ccccc3C12c1ccc(Cl)cc1", "note": "(configuration not stated)", "activity remaining": "13.3% (active)"}
{"smiles": "O=C(c1ccc(C(=O)C(F)(F)F)cc1)N1CCN2C(=O)c3ccccc3C12c1ccccc1", "note": "(configuration not stated)", "activity remaining": "90%"}
